Data: the supplement of paper PMC10338343
± gives the standard deviation. The full ranking holds about 8,200 sequences; the median of “pre-steady-state target cleavage rate” is about 0.024, and the highest 2% start at about 1.3. This excerpt belongs to a sample that is enriched for the highest values.

System: MIWI (PIWIL1) piRISC loaded with L1MC piRNA (30 nt)
Experiment: pre-steady-state target cleavage rate (min^-1); MIWI and MILI are mouse PIWI proteins and EfPiwi is from a freshwater sponge; tags in brackets are library labels; higher = faster piRNA-guided slicing of the target
Conditions: guide: L1MC piRNA 5'p-UAACUAAAUACUAUGCAAGCUGUAGGUCCU
Method: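 Cleave-'n-Seq: a library of target RNAs (target site embedded in constant flanks, ACAGCATTCCGCGTTAGTGATATCCG... 5' flank; DNA-blocked outside the site) at 0.1 nM was incubated with 1 nM active mouse MILI or MIWI piRISC (synthetic 5'-monophosphorylated piRNA guide) with or without 500 nM mouse GTSF1 at 33 °C for 1 min to 16 h. Uncleaved targets were sequenced and normalised to non-target controls, and the pooled three trials were fitted to a burst-and-steady-state model to give the pre-steady-state cleavage rate (min^-1; k3 is constrained to at most 1e-4). Sequence is the target site only; target names encode pairing extent (gX:gY) and contiguous / 1-mismatch / 2-mismatch / bulge geometry. Fits with R² ≤ 0 are excluded.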

[1] = auxiliary factor: 500 nM mouse GTSF1
[2] = auxiliary factor: none (no GTSF1)

Sequence | pre-steady-state target cleavage rate [1] | pre-steady-state target cleavage rate [2]
UGGACCCACAGCUUGCAUAGUAUUUAGUUA | 1.43 ± 0.091 | 0.0699 ± 0.011
AGCACGUACAGCUUGCAUAGUAUUUAGUUA | 1.28 ± 0.043 | 0.064 ± 0.011
UCCUGGAUCAGCUUGCAUACUAAUUAGUUA | 0.0563 ± 0.0091 | 0.00771 ± 0.0023
UCCUGGAACAGCUUGCAUAGUAUUAUGUUA | 0.169 ± 0.023 | 0.013 ± 0.0044
UGGACCUACAGCUUUCAUAGUAUUUAGUUA | 0.593 ± 0.032 | 0.0286 ± 0.0052
UCCUCCUACCAGCUUGCAUAGUAUUUAGUUA | 1.15 ± 0.055 | 0.0479 ± 0.011
UCCUGGAUGAGCUUGCAUUGUAUUUACUUA | 0.0649 ± 0.016 | 0.00906 ± 0.0031
AGGACCUACAGCUGUGCAUAGUAUUUAGUUA | 1.29 ± 0.063 | 0.0583 ± 0.012
UCCAGCUACAGCUUGCAUAGUAUUAAGUUA | 0.558 ± 0.043 | 0.015 ± 0.0026
UGGACCUACAGCUACCAUAGUAUUUAGUUA | 0.493 ± 0.043 | 0.00241 ± 0.0021
UCGAGCUACAGCUUGCAUAGUAUUUAGUAA | 1.08 ± 0.082 | 0.0348 ± 0.0066
UCCUGGAUGACUUGCAUAGUAUUUAGUUA | 0.412 ± 0.03 | 0.0206 ± 0.0053
UCCUGGAUGUCGAACCAUAGAUUUAGUUA | < 0.0001 | –
UCCACCUUACAGCUUGCAUAGUAUUUAGUUA | 1.03 ± 0.043 | 0.0654 ± 0.013
UGAACCUACAGCUUGCAUAGUAUUUAGUUA | 1.63 ± 0.068 | 0.0751 ± 0.015
UCCACCUACAGCAAGCAUAGUAUUUAGUAA | 0.507 ± 0.042 | –
UCCUGGAUCUAGCUUGCAUAGUAUUUAGUUA | 0.86 ± 0.04 | 0.0445 ± 0.011
UCCUGGAUGUCGAACGUUUGUAUAUAGUUA | < 0.0001 | –
UCCUGGUACAGCUUGCAUAGUAUUUAGAUUA | 0.179 ± 0.046 | 0.0165 ± 0.0061
UCCUGGAACUCCUUGCAUAGUAUUUAGUUA | 0.46 ± 0.048 | 0.00821 ± 0.0033
AGGACCUACAGCUUGCAUGAGUAUUUAGUUA | 0.194 ± 0.068 | –
AGGACCUACAGCUGCAUAGUAUUUAGUUA | 1.15 ± 0.068 | 0.0107 ± 0.0029

Sequence | pre-steady-state target cleavage rate [1] | pre-steady-state target cleavage rate [2]
AGGACCUUCAGCUUGCUUAGUAUUUAGUUA | 1.44 ± 0.055 | 0.0546 ± 0.01
UCCUCCUACAGCUUGCAUAGUUAAUAGAAA | 0.0486 ± 0.014 | –
UCCUCCUACAGCUAGCAUAGUAUUUAGUUA | 0.838 ± 0.03 | 0.016 ± 0.0034
UCCACCUACAGCUUGCAUAGUAAAAAGAAA | 0.102 ± 0.028 | –
UCCACUCUACAGCUUGCAUAGUAUUUAGUUA | 0.884 ± 0.029 | 0.0688 ± 0.012
UCGCCUACAGCUUGCAUAGUAUUUAGUUA | 1.5 ± 0.066 | 0.0743 ± 0.014
AGGACCUACAGCUUACAUAGUAUUUAGUUA | 1.28 ± 0.064 | 0.0655 ± 0.011
UCCACCUACAGCAUGCAUAGUAUUUAGUUA | 0.977 ± 0.054 | 0.0309 ± 0.0079
UCGACCUACAGCUUGCAAAGUAUAUAGUUA | 0.855 ± 0.055 | 0.0157 ± 0.0033
UGGACCAACUGCUUGCAUAGUAUUUAGUUA | 1.27 ± 0.055 | 0.0655 ± 0.011
AGGACCUACAGCUAUGCAUAGUAUUUAGUUA | 0.962 ± 0.052 | 0.0545 ± 0.011
UCGACCUUCAGCUUGCAUAGUAUUUAGAAA | 0.659 ± 0.064 | 0.0103 ± 0.0029
UCCUGGAUGUCGAACGUAUCUAAUUAGUAA | – | < 0.0001
UCCUGGUACAGCUUGCAUAGUUAUUAGUAA | 0.0627 ± 0.017 | 0.00413 ± 0.0036
AGGUCCUACAGCUUGGAUAGUAUUUAGUUA | 1.39 ± 0.072 | 0.079 ± 0.014
UGGACCUACAGGAUGCAUAGUAUUUACAAA | 0.216 ± 0.039 | –
UCCUGGAGCAGCUUGCAUAGUAUUUAGUUA | 1.13 ± 0.044 | 0.0692 ± 0.013
UCGACCUACAGCUUACAUAGUAUUUAGUUA | 1.59 ± 0.062 | 0.0382 ± 0.0069
UCCUCCUACAGCUCGCAUAGUAUUUAGUUA | 1.31 ± 0.051 | 0.0488 ± 0.0093
UCGACACUACAGCUUGCAUAGUAUUUAGUUA | 0.961 ± 0.061 | 0.0557 ± 0.0088
UCCACCUACAGCUUGGUAAGUAUUUAGUUA | 0.0619 ± 0.011 | –
UCCUGCUACAGCUUGCAUUCUAUUUACAAA | 0.0158 ± 0.0068 | –

Sequence | pre-steady-state target cleavage rate [1] | pre-steady-state target cleavage rate [2]
UCGACCUACAGCAAGCAUAGUAUUUAGUUA | 1.4 ± 0.083 | 0.00748 ± 0.0028
UCCUGGAUCAGCUUGCAUAGUCUUUAGUUA | 0.841 ± 0.035 | 0.0552 ± 0.012
UGGACGCUACAGCUUGCAUAGUAUUUAGUUA | 1.15 ± 0.076 | 0.0759 ± 0.013
AGGACCUACAGCUUGGCAUAGUAUUUAGUUA | 1.17 ± 0.17 | 0.0407 ± 0.0099
AUGGACCUACAGCUUGCAUAGUAUUUAGUUA | 1.34 ± 0.088 | 0.0872 ± 0.018
UGGAGGUACAGCUUGCAUAGUAUUUAGUUA | 1.35 ± 0.064 | 0.0828 ± 0.015
UGGACCGACAGCUUGCAUAGUAUUUAGUUA | 1.45 ± 0.076 | 0.0713 ± 0.013
UCCUGGAUGAGCUUGCUUAGUAUAUAGUUA | 0.0747 ± 0.013 | 0.0101 ± 0.0035
UCCUGGAACAGCUUGCAUACAAUUUAGUUA | 0.0117 ± 0.0047 | –
UGGACCUUCAGCUUGCAAAGUAUUUAGUUA | 1.34 ± 0.073 | 0.0368 ± 0.0084
AGGACCUACAGCUUGCAUACUUUUUAGUUA | 0.0575 ± 0.011 | 0.00783 ± 0.0023
UGGACGUACUGCUUGCAUAGUAUUUAGUUA | 1.01 ± 0.051 | 0.056 ± 0.0091
UCCUGGAUCAGCUUGCAUAGUAAUUAGAUA | 0.216 ± 0.036 | 0.0126 ± 0.0029
AGGACCUACAGCUACGAUAGUAUUUAGUAA | 0.153 ± 0.045 | –
UCCUGGAUCAGCUUGCAUAGAAUUUACAAA | 0.0559 ± 0.014 | –
UCGUGCUACAGCUUGCAUAGUAUUUAGUUA | 1.38 ± 0.059 | 0.0704 ± 0.012
UCCUGGAUGUGCUAGCAUAGUAUAUAGUUA | 0.0106 ± 0.0042 | –
UCCACCUACAGCUUGCUUAGUUUUUAGUUA | 0.175 ± 0.017 | 0.0103 ± 0.002
UCCUGGAACAGCUUGCUAUGUAUUUAGUUA | 0.0729 ± 0.011 | 0.00814 ± 0.0024
UGGACCAACAGCUAGCAUAGUAUUUAGUUA | 1.36 ± 0.059 | 0.0347 ± 0.0073
